{
  "source": "PubChem BioAssay",
  "note": "Unmarked numbers belong to inactive results. No rule for the calls is given here.",
  "data": [
    {"target": "Pantothenate synthetase (Mycobacterium tuberculosis (strain ATCC 25618 / H37Rv)) (UniProt P9WIL5)", "sequence (P9WIL5 whole entry, looked up)": "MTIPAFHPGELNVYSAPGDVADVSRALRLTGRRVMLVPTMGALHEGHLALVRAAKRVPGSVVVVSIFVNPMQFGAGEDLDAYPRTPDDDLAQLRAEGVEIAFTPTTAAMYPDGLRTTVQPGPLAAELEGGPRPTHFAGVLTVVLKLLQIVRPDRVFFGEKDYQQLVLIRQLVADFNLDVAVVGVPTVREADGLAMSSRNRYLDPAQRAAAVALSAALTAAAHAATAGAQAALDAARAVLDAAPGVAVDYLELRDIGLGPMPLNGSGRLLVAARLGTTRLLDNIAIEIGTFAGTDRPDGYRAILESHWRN", "experiment": "Coupled enzyme confirmation of inhibitors against recombinant Mtb PanC (AID 375);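 also: 0% = full reaction with vehicle and 100% = no enzyme background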", "conditions": "coupled enzyme assay; at 10 µM, active compounds read high", "units": {"inhibition": "%"}, "values": [
      {"compound": "CCOC(=O)c1ccc(N=c2sc(C(=O)OC)cc(=O)n2Cc2ccco2)cc1", "inhibition": 0},
      {"compound": "CN(C)c1oc(-c2ccccc2F)nc1C#N", "inhibition": 1},
      {"compound": "C=CCOc1nc2c(c(=O)n(C)c(=O)n2C)n1Cc1c(Cl)cccc1Cl", "inhibition": 1},
      {"compound": "COCCNC(=O)Cn1cc2c(n1)CCCCC2", "inhibition": 1},
      {"compound": "CCOC(=O)c1ccc(N2C(=O)CC(N3CCN(C/C=C/c4ccccc4)CC3)C2=O)cc1", "note": "(stereo not given)", "inhibition": 2},
      {"compound": "COc1ccc(N2CCN(C(=O)c3c(-c4ccccc4)noc3C)CC2)cc1", "inhibition": 0},
      {"compound": "COc1ccc(C(N)=O)cc1N", "inhibition": 0},
      {"compound": "CC(C)C1C2=C(CC(C)(C)CC2=O)ON1c1ccccc1", "note": "(stereo not given)", "inhibition": 1},
      {"compound": "COc1ccc2nc(CC(C)(C)CC(=O)O)c[n+]([O-])c2c1", "inhibition": 10},
      {"compound": "CC(c1ccco1)N(C(=O)COc1ccc(Cl)cc1Cl)c1ccccn1", "note": "(stereo not given)", "inhibition": 4},
      {"compound": "COc1ccc(OCCSc2nc3ccccc3n2CC(=O)O)cc1", "inhibition": 2},
      {"compound": "CN(Cc1ccccc1)C(=O)CNC(=O)Cn1cnc2ccccc2c1=O", "inhibition": 0},
      {"compound": "CCCCn1nnc(NC(=O)Cc2ccc(Cl)cc2)n1", "inhibition": 0},
      {"compound": "O=C(c1cnc2n(c1=O)CCS2)N(C1CCCCC1)C1CCCCC1", "inhibition": 0},
      {"compound": "COc1ccc(NC(=O)CSc2nc(C)cc(C(F)(F)F)n2)cc1", "inhibition": 0},
      {"compound": "O=C(NCN1CCCCC1)c1cccnc1", "inhibition": 0},
      {"compound": "Cc1cccc(-n2ncc3c(NCCCO)ncnc32)c1", "inhibition": 2},
      {"compound": "O=C(NCc1ccc2c(c1)OCO2)C1CCC(CNS(=O)(=O)c2ccccc2)CC1", "note": "(stereo not given)", "inhibition": 0},
      {"compound": "COC(=O)c1[nH]c2cccc(C)c2c1NC(=O)CN1CCCc2ccccc21", "inhibition": 1},
      {"compound": "CCn1cc(C(=O)NCC2CCCO2)c(=O)c2cc(S(=O)(=O)N(C)C)ccc21", "note": "(stereo not given)", "inhibition": 0},
      {"compound": "CCCOc1nc(N)c(C#N)c(-c2ccccc2F)c1C#N", "inhibition": 4},
      {"compound": "CCOc1cc(C(=O)Nc2ccon2)cc(OCC)c1OCC", "inhibition": 8},
      {"compound": "CC(C)C(=O)Nc1ccc(C(=O)NCc2cccnc2)cc1", "inhibition": 0},
      {"compound": "C=CCOc1ccc(CN(C)CC(=O)N(CC(C)C)c2c(N)n(CC(C)C)c(=O)[nH]c2=O)cc1", "inhibition": 0},
      {"compound": "N#CCc1nc(CSc2nc3ccccc3s2)cs1", "inhibition": 7}
    ]}
  ]
}
